A selection: hits, their analogues and other compounds. The true share with any hit is near 3.3%.
USP2a block = qHTS Assay for Inhibitors of Ubiquitin-specific Protease USP2a Using CHOP2 as the Reporter; Ubiquitin carboxyl-terminal hydrolase 2 (Homo sapiens), O75604; Potency, µM (top dose mostly 38.3 µM), hits mostly inhibitors; actives 0.01% (n = 330,000); USP2 core, Ub-CHOP2 coupled fluorogenic reporter, 485/531
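USP2 core (10nM final) preincubated 30min RT with compound in 20mM Tris-HCl pH 8.0, 2mM CaCl2, 2mM beta-mercaptoethanol, 0.05% CHAPS; 25nM Ub-CHOP2 plus 25nM reporter substrate added, fluorescence (Ex485/Em531) read after 60min.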
WRN helicase inh = qHTS for Inhibitors of WRN Helicase | Bifunctional 3'-5' exonuclease/ATP-dependent helicase WRN (Homo sapiens), Q14191 | WRN helicase unwinding, fluorescent forked duplex, kinetic | Potency, µM (highest dose often 114 µM), hits mostly inhibitors | actives 0.46% (n = 360,000); note: nearly all actives have a fitted effect of over 55% in size
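WRN at 20 nM final was preincubated with compound for 15 min at room temperature; reaction started with 100 nM forked duplex oligonucleotide carrying fluorophore and quencher plus 2 mM ATP (final). Unwinding followed kinetically by red fluorescence (ex 525/em 598 nm).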
PLK1 PBD block = qHTS for Inhibitors of PLK1-PDB (polo-like kinase 1 - polo-box domain): Primary Screen; Serine/threonine-protein kinase PLK1 (Homo sapiens), P53350; Plk1 PBD binding of FITC phosphopeptide, fluorescence polarization; Potency, µM, actives largely listed as inhibitors; actives 2.8% (n = 360,000); AID 720504, 2013; note: series mostly up to about 57 µM; nearly all actives have a fitted effect of over 65% in size
PI5P4K alpha inh = qHTS for Inhibitors of phosphatidylinositol 5-phosphate 4-kinase (PI5P4K); Phosphatidylinositol 5-phosphate 4-kinase type-2 alpha (Homo sapiens), P48426; max response, %; actives 1.2% (n = 330,000); PI5P4Kalpha enzyme, ADP-Glo luminescence, 60 min; active compounds read low; active = max response of -50% or lower; inconclusive = between -30% and -50%; inactive = -30% or higher; note: value at the top dose of about 77 µM
Target sequence (P48426 whole entry, looked up): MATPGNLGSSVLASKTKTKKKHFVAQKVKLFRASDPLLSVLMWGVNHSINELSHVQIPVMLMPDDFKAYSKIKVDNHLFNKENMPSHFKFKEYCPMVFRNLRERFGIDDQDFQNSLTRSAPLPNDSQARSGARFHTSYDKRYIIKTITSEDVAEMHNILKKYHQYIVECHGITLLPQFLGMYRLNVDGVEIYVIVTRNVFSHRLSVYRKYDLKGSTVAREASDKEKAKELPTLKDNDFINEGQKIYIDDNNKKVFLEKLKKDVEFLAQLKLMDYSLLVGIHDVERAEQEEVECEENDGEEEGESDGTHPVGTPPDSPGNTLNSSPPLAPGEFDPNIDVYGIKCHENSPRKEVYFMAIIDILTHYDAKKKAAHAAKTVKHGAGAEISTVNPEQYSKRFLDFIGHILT
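Human PI5P4Kalpha with substrate in 0.038 M HEPES pH 7.4, 0.28 mM EGTA, 0.1% CHAPS, 5% DMSO; reaction started with 5 microM ATP (final), 60 min at room temperature. ADP formed read by ADP-Glo luminescence.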
USP1 inh = Inhibitors of USP1/UAF1: Primary Screen | actives 0.23% (n = 390,000) | Potency, µM (doses to about 57.1 µM), most hits filed as inhibitors | recombinant USP1/UAF1, Ub-Rhodamine cleavage fluorescence; note: nearly all actives have a fitted effect of over 60% in size
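1 nM enzyme complex + cpd, 15 min RT; start with Ub-Rho 150nM final; kinetic fluorescence ex 480/em 540, 6 reads q60 s. Buffer 50mM HEPES pH 7.8, 0.5mM EDTA, 0.1 mg/ml BSA, 1mM TCEP, 0.01% Tween-20.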
Each line names hits and unclear results; the compound was inactive in the other large screens. Unless noted, calls come from the whole dose curve; as a rule, active = well fitted curve in the direction sought with a large enough effect; inconclusive = small, poorly fitted or top-dose-only effect, or another doubt; inactive = no such curve, though single readings can be large; an effect the other way counts as inactive or inconclusive.

O=C(COc1ccccc1[N+](=O)[O-])Nc1cc(Cl)ccc1C(=O)O	PI5P4K alpha inh -55
O=C1Nc2ccc(S(=O)(=O)N(CCO)CCO)c3cccc1c23	PLK1 PBD block 21.2µM
CCCCC(=O)NC(c1ccc(Cl)cc1)c1ccc2cccnc2c1O (centres undefined)	PLK1 PBD block 26.7µM (no result: USP2a block)
O=c1cc(-c2ccc(O)cc2)oc2c(O)c(O)c(O)c(O)c12	WRN helicase inh 7.08µM, USP1 inh 10µM
CCc1cccc(NC(=O)CCN2C(=O)c3ccccc3Sc3ncccc32)c1	none (no result: USP2a block, WRN helicase inh, PLK1 PBD block, PI5P4K alpha inh)
COCCNC(=O)CSc1cn(CC(=O)N2CCCCCC2)c2ccccc12	none (no result: USP2a block, WRN helicase inh, PLK1 PBD block, PI5P4K alpha inh)
CC1CCN(S(=O)(=O)c2ccc3c(c2)c(=O)c(C(=O)N2CCN(c4cccc(Cl)c4)CC2)cn3C)CC1	none (no result: USP2a block, WRN helicase inh, PLK1 PBD block, PI5P4K alpha inh)
O=C1NCC(COCc2ccccc2)O1 (centres undefined)	none
CCC(=O)OCC(=O)Nc1ccc(OC)cc1[N+](=O)[O-]	none
CCOc1ccccc1CNC(=O)CCn1c(=O)c2cccn2c2ccc(F)cc21	none (no result: USP2a block, WRN helicase inh, PLK1 PBD block, PI5P4K alpha inh)
NC(=O)c1c(NC(=O)CSc2nnc(-c3ccco3)n2-c2ccccc2)sc2c1CCC2	USP2a block inconclusive, PLK1 PBD block inconclusive, PI5P4K alpha inh -64.9
CCC1(c2ccccc2)NC(=O)N(CC(=O)N2CCN(S(=O)(=O)c3ccccc3)CC2)C1=O (centres undefined)	PI5P4K alpha inh -64.9
Cc1cc(C(=O)Nc2ccccc2)c2ccccc2n1	none
C=CCn1c(SCC(=O)NCCC2=CCCCC2)nc2ccc(Cl)cc2c1=O	PLK1 PBD block 11µM
O=C(O[C@@H]1OC2COC(=O)c3cc(O)c(O)c(O)c3-c3c(cc(O)c(O)c3O)C(=O)O[C@@H]([C@H]1O)[C@@H]2O)c1cc(O)c(O)c(O)c1	USP2a block inconclusive, WRN helicase inh inconclusive, PLK1 PBD block 9.47µM, PI5P4K alpha inh -101.5, USP1 inh inconclusive
O=C(N/N=C/c1coc2ccc(Cl)cc2c1=O)c1cc(O)cc(O)c1	WRN helicase inh inconclusive, PLK1 PBD block 27µM, PI5P4K alpha inh inconclusive
CCCC(c1c(C)n(C)n(-c2ccccc2)c1=O)c1c(C)n(C)n(-c2ccccc2)c1=O	PLK1 PBD block 2.38µM, PI5P4K alpha inh inconclusive
c1c2c(cc3sc(N4CCOCC4)nc13)OCO2	PLK1 PBD block 26.7µM
CC1=NNC(=O)C1C(c1ccc(Cl)cc1)C(C#N)C#N (centres undefined)	PLK1 PBD block 21µM
Cc1cc(Nc2cc(C(=O)O)ccc2C)n2ncnc2n1	none
O=C(COC(=O)c1ccccc1Nc1ccccc1)Nc1ccccc1	none
COc1ccc(Cl)cc1NC(=O)N1CCC(CN2CCc3ccccc3C2)CC1	none (no result: USP2a block, WRN helicase inh, PLK1 PBD block, PI5P4K alpha inh)
CC1=C(C(=O)OCc2ccccc2)C(c2ccc([N+](=O)[O-])cc2)NC(=O)N1CCCC(=O)O (centres undefined)	PI5P4K alpha inh -68.2
Cc1csc(NC(=O)c2nc3nccc(C)n3n2)n1	PLK1 PBD block 3.4µM, PI5P4K alpha inh inconclusive
O=C1NCC(O)=C1C=NCCO	none
C/C(=N\N=C1\NC(=O)C(Cc2ccccc2)S1)c1ccccc1 (centres undefined)	PLK1 PBD block 30µM
CCOc1ccc(NC(=O)COc2ccccc2)c([N+](=O)[O-])c1	PLK1 PBD block 24µM
Cc1ccc(-c2nc3cc(C(C)C)ccc3o2)cc1NC(=O)c1cc([N+](=O)[O-])ccc1N1CCOCC1	none (no result: USP2a block, WRN helicase inh, PLK1 PBD block, PI5P4K alpha inh)
CC1=NN(c2ccc(N)cc2)C(=O)C1	WRN helicase inh 44.7µM, PLK1 PBD block 26.7µM, USP1 inh inconclusive
Cc1cc(NS(=O)(=O)c2ccc(NS(=O)(=O)c3ccc(Br)cc3)cc2)no1	WRN helicase inh inconclusive
CC1(C)CC(=O)c2cc(-c3nc(-c4ccc(Br)cc4)cs3)c(=O)n(-c3ccccc3)c2C1	none (no result: USP2a block, WRN helicase inh, PLK1 PBD block, PI5P4K alpha inh)
COc1ccc(C(C)C)cc1S(=O)(=O)NCCc1c(C)[nH]c2ccc(C)cc12	none (no result: USP2a block, WRN helicase inh, PLK1 PBD block, PI5P4K alpha inh)
